Screening results as filed in PubChem.
An excerpt weighted towards active compounds, which were near 6.1% of everything screened.
DRD3 antagonist: D3 dopamine receptor (human) antagonism; max response, negative = inhibition, %; D3R cells, DiscoveRx beta-arrestin luminescence, antagonist mode; stronger effect = lower value; AID 652054; P35462; 360,000 compounds, 2.5% hits; in the data active = max response below about -50%; inconclusive = no clear call, values can overlap the other calls; note: % is set by controls: 0 for no effect and ±100 for the full control effect
Target sequence (P35462 whole entry, looked up): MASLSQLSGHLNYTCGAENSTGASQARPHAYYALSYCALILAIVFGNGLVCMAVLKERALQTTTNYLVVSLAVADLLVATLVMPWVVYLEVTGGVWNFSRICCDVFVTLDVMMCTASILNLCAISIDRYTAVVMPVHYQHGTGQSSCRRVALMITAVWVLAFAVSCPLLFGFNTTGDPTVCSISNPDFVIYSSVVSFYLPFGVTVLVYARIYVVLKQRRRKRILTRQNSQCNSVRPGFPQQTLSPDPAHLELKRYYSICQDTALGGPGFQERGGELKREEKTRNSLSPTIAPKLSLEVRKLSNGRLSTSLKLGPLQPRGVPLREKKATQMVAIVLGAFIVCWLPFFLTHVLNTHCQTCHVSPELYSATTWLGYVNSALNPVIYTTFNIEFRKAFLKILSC
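Cells plated overnight at 1500 cells/well, then exposed to library compounds with dopamine controls for 90 minutes at 37 degrees C. DiscoveRx reagent added for 30–60 minutes at room temperature; luminescence read, quantitative HTS format.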
D1 agonist: agonists of human D1 dopamine receptor; P21728; HEK293 T-REx D1 cells, calcium flux, agonist mode; AID 504660; activation, % at 2 µM; 360,000 compounds, 1% hits; in the data active = activation above about 30%; note: 0% is about no effect
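Inducible HEK293 T-REx D1 cells, force-coupled to calcium signalling, were plated at 4000 cells/well with tetracycline and held overnight at 30 C. After no-wash calcium dye loading, compound-evoked calcium rise over 180 s flagged agonists.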
DRD3 agonist: activates the human D3 dopamine receptor | P35462 | D3R DiscoveRx beta-arrestin cells, luminescence, 90 min | max activation, % | 410,000 compounds, 0.58% hits | AID 652048; in the data active = max activation above about 30%; note: 0% is about no effect
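Agonist mode: compounds and dopamine controls were applied to plated cells for 90 min at 37 degrees C after an overnight attachment at 1500 cells/well. Luminescent read-out followed 30 - 60 minutes at room temperature with DiscoveRx detection reagent.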
D1 antagonist: antagonists of human D1 dopamine receptor; P21728; HEK293 TREx D1 cells, calcium flux, dopamine EC80; stronger effect = lower value; activity change, negative = inhibition, % at 10 µM; 360,000 compounds, 3.2% hits; AID 504652; in the data active = activity change below about -30%; note: % is set by controls: 0 for no effect and ±100 for the full control effect
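Calcium flux readout: force-coupled, inducible Hek293 Trex D1 line, cells induced overnight at 30 C with tetracycline, dye-loaded 30–90 min at RT. Antagonism scored against EC80 dopamine challenge given 180 s after compound.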
D1 potentiator: human D1 dopamine receptor positive modulation; P21728; HEK293 TREx D1 cells, calcium flux, dopamine EC20 potentiation; potentiation, % at 10 µM; 360,000 compounds, 0.036% hits; in the data active = potentiation above about 30%; note: 0% is about no effect
Numbers without * were called inactive; ! = a repeat was not active.

Results for Cc1cccc(N2CCN(S(=O)(=O)c3ccc(F)c(C(=O)Nc4ccc(C(C)C)cc4)c3)CC2)c1C ?
D1 agonist: 0; DRD3 agonist: 6; D1 antagonist: 4; D1 potentiator: -1

What do the screens show for `Cc1ccccc1NC(=O)Cn1c(=O)n(Cc2ccc3c(c2)OCO3)c(=O)c2oc3ccccc3c21`?
D1 agonist: 0; DRD3 agonist: 1; D1 antagonist: 3; D1 potentiator: -3

What do the screens show for `COc1ccc(Cl)cc1-n1nnc(-c2nc(-c3ccccc3)no2)c1C`?
D1 agonist: 2; DRD3 agonist: 2; D1 antagonist: -57*; D1 potentiator: -1

Results for Cc1oc(-c2ccccc2F)nc1CN1CCC(C(=O)NC2CC2)CC1 ?
DRD3 antagonist: -25; D1 agonist: 1; DRD3 agonist: 1; D1 antagonist: 21; D1 potentiator: -1

Results for Cc1ccc(CN2c3ccccc3-c3nc(SCC(=O)NCc4ccccc4)ncc3S2(=O)=O)cc1 ?
D1 agonist: 3; DRD3 agonist: -8; D1 antagonist: 2; D1 potentiator: -3

What do the screens show for `CC(=O)NCCC1CCCCN1Cc1nc(Cc2cccc(C(F)(F)F)c2)no1` (stereo unspecified)?
DRD3 antagonist: 2; D1 agonist: 1; DRD3 agonist: 1; D1 antagonist: -50*; D1 potentiator: -8

Results for C/C(N)=C(/C#N)C(=O)CSc1nnnn1-c1ccc(C)cc1 ?
DRD3 antagonist: 14; D1 agonist: 4; DRD3 agonist: 4; D1 antagonist: -44*; D1 potentiator: -5

What do the screens show for `O=C(Cn1c(=O)oc2cc(S(=O)(=O)N3CCCCC3)ccc21)NCc1ccc(Cl)cc1`?
D1 agonist: 13; DRD3 agonist: 2; D1 antagonist: -21; D1 potentiator: -4

Results for COc1ccc(-c2nn(C)c3sc(C(=O)N4CCN(c5ccccc5F)CC4)cc23)cc1OC ?
D1 agonist: -1; DRD3 agonist: 18; D1 antagonist: 2; D1 potentiator: 4

How did C[C@H](CCCC/C=C/C(=O)O)O[C@@H]1O[C@@H](C)[C@H](O)C[C@H]1O do in these assays?
DRD3 antagonist: 3; D1 agonist: 0; DRD3 agonist: 44*; D1 potentiator: 1

Results for O=C(Nc1c2c(nn1-c1ccc(F)cc1)CS(=O)(=O)C2)c1ccc(S(=O)(=O)N2CCOCC2)cc1 ?
DRD3 antagonist: -65*; D1 agonist: 1; DRD3 agonist: -3; D1 antagonist: -3; D1 potentiator: -3

Results for CC(C)(C)c1ccc(C(=O)Nc2cccc([N+](=O)[O-])c2)cc1 ?
DRD3 antagonist: inconclusive; D1 agonist: 10; DRD3 agonist: -4; D1 antagonist: -16; D1 potentiator: -4

Results for Cc1noc(C)c1CSCC(=O)Oc1ccc(N(C)S(=O)(=O)c2ccccc2)cc1 ?
DRD3 antagonist: -10; D1 agonist: 28; DRD3 agonist: -5; D1 antagonist: 7; D1 potentiator: -13

What do the screens show for `COC(=O)C(NC(=O)CC(C)C)(Nc1nc2c(s1)CCCC2)C(F)(F)F` (stereo unspecified)?
D1 agonist: 1; DRD3 agonist: 2; D1 antagonist: -11; D1 potentiator: -2

Results for COc1ccccc1N1CCN(/N=C/c2ccccc2C(=O)O)CC1 ?
DRD3 antagonist: 2; D1 agonist: 0; DRD3 agonist: -1; D1 antagonist: -50*; D1 potentiator: -5

How did CCCCCCCCCCCCOCCOCCOCCOCCOCCOCCOCCOCCOCCO do in these assays?
DRD3 agonist: 10

Results for Cc1ccc(CS(=O)(=O)Cc2ccc(C(=O)NCCc3ccc(Cl)cc3)o2)cc1 ?
D1 agonist: 5; DRD3 agonist: -13; D1 antagonist: -6; D1 potentiator: 0

Results for CCC1=NN(C(=O)C(=O)NCCc2ccccc2)C(O)(C(F)(F)F)C1 (stereo unspecified) ?
DRD3 antagonist: -65*; D1 agonist: 0; DRD3 agonist: -16; D1 antagonist: 5; D1 potentiator: -12

What do the screens show for `CC(=O)Nc1ccc(S(=O)(=O)N2CCN=C2SCc2ccc(C)cc2)cc1`?
DRD3 antagonist: 10; D1 agonist: 23; DRD3 agonist: 10; D1 antagonist: -41*; D1 potentiator: -3

Results for c1ccc(OCCCc2nc(-c3ccncc3)no2)cc1 ?
DRD3 antagonist: -52*; D1 agonist: 4; DRD3 agonist: 2; D1 antagonist: -11; D1 potentiator: -7

Results for CCOCCCNC(=O)c1cn(CC)c2ccc(S(=O)(=O)N3CCC(C)CC3)cc2c1=O ?
DRD3 antagonist: -9; D1 agonist: 2; DRD3 agonist: 3; D1 antagonist: -34*; D1 potentiator: 1

Results for FC(F)(F)c1cc(-c2ccccc2)nc(NCC2CCCO2)n1 (stereo unspecified) ?
DRD3 antagonist: -5; D1 agonist: 0; DRD3 agonist: 3; D1 antagonist: 7; D1 potentiator: 3

How did O=C(O)c1ccc(CN2C[C@@H](CO)O[C@@H](n3cnc4c(N5CCOCC5)ncnc43)C2)cc1 do in these assays?
DRD3 antagonist: 0; DRD3 agonist: -2

Results for Cc1cccc(C)c1C(O)c1ncc(-c2cccc(C(F)(F)F)c2)[nH]1 (stereo unspecified) ?
DRD3 antagonist: -61*; DRD3 agonist: -3

How did O=C(OCCN1CCCCC1)c1cc2ccccc2o1 do in these assays?
DRD3 antagonist: -66*; D1 agonist: 2; DRD3 agonist: 1; D1 antagonist: 7; D1 potentiator: 5

What do the screens show for `O=C(/C=C/c1cn(CC(O)CN2CCCCC2)c2ccccc12)c1ccccc1` (stereo unspecified)?
DRD3 antagonist: inconclusive; D1 agonist: 31*; DRD3 agonist: -40; D1 antagonist: -50*; D1 potentiator: -5

How did COc1ccc(Cl)cc1-n1c(/C=C/c2cccc3ccccc23)nc2ccccc2c1=O do in these assays?
D1 agonist: -3; DRD3 agonist: 1; D1 antagonist: -35*; D1 potentiator: -1

How did CC(C)Cc1ccc(C(C)C(=O)Nc2cccnc2)cc1 (stereo unspecified) do in these assays?
DRD3 antagonist: 28; D1 agonist: 75*; DRD3 agonist: 6; D1 antagonist: -51*; D1 potentiator: -5

Results for O=C(Cc1ccc2c(c1)OCCO2)N1CCN(S(=O)(=O)c2cccc(Cl)c2Cl)CC1 ?
DRD3 antagonist: 12; D1 agonist: 13; DRD3 agonist: 9; D1 antagonist: -28; D1 potentiator: -6

What do the screens show for `O=c1c(-c2cc(-c3ccccc3)nc3c2COc2ccc(Cl)cc2-3)coc2ccc(F)cc12`?
D1 agonist: -1; DRD3 agonist: 1; D1 antagonist: -3; D1 potentiator: -4

What do the screens show for `COc1cc2c3nnc(-c4ccc(F)cc4)c-3cn(Cc3ccccc3F)c2cc1OC`?
DRD3 antagonist: 40; D1 agonist: 4; DRD3 agonist: 8; D1 antagonist: -53*; D1 potentiator: -4

What do the screens show for `O=C(NNC(=S)Nc1cccc(C(F)(F)F)c1)c1cccc(Cl)c1`?
DRD3 antagonist: 6; D1 agonist: 9; DRD3 agonist: 44*; D1 antagonist: 6; D1 potentiator: -4
